High-throughput results from PubChem BioAssay.
Abeta yeast res = compounds reversing amyloid beta toxicity in yeast. yeast expressing A-beta42, growth rescue, OD600, 48 h; response scale: 0% DMSO, 100% iron-clioquinol control. Potency, µM (doses to about 46.1 µM), actives largely listed as activators. 410,000 tested, 0.063% active. AID 1347071; also: nearly all actives have a fitted effect of over 55% in size
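Yeast growth medium received pinned compounds, then yeast cells expressing toxic A-beta were added; plates incubated at 30 C for 48 hr. Growth read as absorbance at 600 nm, normalized to DMSO and equimolar FeCl3 plus clioquinol controls.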
pAkt inh = inhibitors of Akt phosphorylation; activity change, % for hits at 50 µM; 360,000 tested, 0.32% active; Neuro2A IGF-stimulated pAkt S473 HTRF, 20 min; stronger effect = lower value; AID 651550; in the data active = activity change below about -80%; inconclusive = mostly about -51% to -80%
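Single-point screen (50 µM final compound) in Neuro2A cells stimulated 20 min with 6 nM IGF at 37 deg C. After lysis, Ser473-phosphorylated Akt read by HTRF (ex 330 nm, em 615/665 nm) as the 665/615 ratio.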
TDP43 rescue = inhibitors of TDP-43 toxicity in yeast | TDP-43 expressing yeast growth rescue, BacTiter-Glo, 24 h | Potency, µM (highest dose often 46.1 µM), hits mostly activators | 410,000 tested, 1.8% active; also: nearly all actives have a fitted effect of over 50% in size
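Yeast expressing TDP-43 (pregrown in raffinose, seeded at OD600=0.02 in galactose medium) exposed to compounds 24 hr at 30 deg C. Growth read by BacTiter-Glo luminescence; rescue of toxicity appears as increased signal.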
aSyn yeast inh = rescues yeast growth from alpha-synuclein toxicity; Yeast expressing alpha-synuclein, growth rescue, BacTiter-Glo, 24 h; Potency, µM (titrated, usually from 46.1 µM), hits mostly activators; 370,000 tested, 0.14% active; AID 652106; also: nearly all actives have a fitted effect of over 65% in size
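Galactose-induced alpha-syn yeast (OD600=0.02, raffinose-pregrown) + pinned cpd, 24 hr, 30 deg C; growth by BacTiter-Glo luminescence. Growth restoration scores as activation.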
FUS yeast rescue = suppressors of FUS proteinopathy in yeast. S. cerevisiae FUS-expressing, growth rescue, OD600, 24 h. Potency, µM (highest dose often 76.6 µM), most hits filed as activators. 390,000 tested, 0.24% active. AID 1347120; also: nearly all actives have a fitted effect of over 55% in size
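Yeast expressing FUS under galactose induction, OD 0.005 in 2% galactose medium; compounds in a dilution series, 24 h at 30C. Growth rescue by absorbance at 600 nm; CP55940 positive control, DMSO negative.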
A number is an active result; [ ] = dose if it differs, or a comment. Most compounds without a hit are left out; they make up all but 2.3% or so of the library. Unless noted, calls follow the shape of the dose curve; as a rule, active = well fitted curve in the direction sought with a large enough effect; inconclusive = small, poorly fitted or top-dose-only effect, or another doubt; inactive = no such curve, though single readings can be large; an effect the other way counts as inactive or inconclusive.

Screening O=C1CC(=C2c3ccccc3-c3ccccc32)C(=O)N1CCN1CCN(c2ccccc2)CC1 returned Abeta yeast res inactive, pAkt inh inactive, TDP43 rescue inactive, aSyn yeast inh inactive and FUS yeast rescue 40µM.
For O=C(O)CCn1c(=O)c2cccn2c2cccnc21 the results were Abeta yeast res inactive, TDP43 rescue inactive and FUS yeast rescue inactive.
Screening O=C(Nc1ccccc1Cl)c1cc(C2CCCN(C(=O)CCc3ccccc3)C2)on1 (configuration not stated) returned Abeta yeast res inactive, pAkt inh inactive, TDP43 rescue inconclusive, aSyn yeast inh inactive and FUS yeast rescue inactive.
For N/C(=N\OC(=O)/C=C/c1ccccc1)c1ccc(Cl)cc1 the results were Abeta yeast res inactive, pAkt inh inactive, TDP43 rescue inconclusive, aSyn yeast inh inactive and FUS yeast rescue inactive.
`O=C(Nc1ccc(F)c(Cl)c1)c1cc(C2CCCN(C(=O)CCc3ccccc3)C2)on1` (configuration not stated) gave Abeta yeast res inactive, pAkt inh inactive, TDP43 rescue 28µM, aSyn yeast inh inactive and FUS yeast rescue inactive.
`O=C(Nc1ccccc1)/C(=C/c1ccccc1)c1ccccc1` gave Abeta yeast res inactive, pAkt inh inactive, TDP43 rescue 13µM, aSyn yeast inh inactive and FUS yeast rescue inactive.
`CCOc1ccc(CNC(=O)c2cnc3c(C)cccn3c2=O)cc1` gave Abeta yeast res inactive, TDP43 rescue inactive and FUS yeast rescue inactive.
Screening Cc1cccc(Nc2nc(N)c([N+](=O)[O-])c(N3CCC(C)CC3)n2)c1 returned Abeta yeast res inactive, pAkt inh inactive, TDP43 rescue 25µM, aSyn yeast inh inactive and FUS yeast rescue inactive.
For CCC(=O)c1cc2c(cc1NC(=O)c1ccccc1F)OCCO2 the results were Abeta yeast res inactive, TDP43 rescue inactive, aSyn yeast inh inactive and FUS yeast rescue inactive.
Screening CCN1CCN(c2ccc(NC(=O)CCc3c(C)nc4c(-c5ccccc5)c(C)nn4c3C)cc2)CC1 returned Abeta yeast res inactive, pAkt inh inactive, TDP43 rescue inactive, aSyn yeast inh inactive and FUS yeast rescue inactive.
CC1(C)CC(N2CCN(CCO)CC2)=CC(=S)N1 was read as Abeta yeast res inactive, pAkt inh inactive, TDP43 rescue inconclusive, aSyn yeast inh 17.8µM and FUS yeast rescue inactive.
For COc1ccc(Cl)cc1NC(=O)c1c(NCc2sccc2C)sc2c1CCCC2 the results were Abeta yeast res inactive, TDP43 rescue inactive, aSyn yeast inh inactive and FUS yeast rescue inactive.
Screening CC(C)(Oc1ccc(Cl)cc1)C(=O)Nc1nnc2n1CCS2 returned Abeta yeast res inactive, TDP43 rescue inactive, aSyn yeast inh inactive and FUS yeast rescue inactive.
CCCCNc1c(-c2ccc(SC(C)CC)cc2)nc2cnccn12 (configuration not stated) was read as Abeta yeast res inactive, pAkt inh inactive, TDP43 rescue inactive, aSyn yeast inh inactive and FUS yeast rescue 10µM.
Screening CCn1c(=O)cc(OCC(=O)N2CCN(c3ccc(C)cc3)C(C)C2)c2ccccc21 (configuration not stated) returned Abeta yeast res inactive, TDP43 rescue inconclusive and FUS yeast rescue inactive.
Screening Cc1cc(C)c(OCC(=O)Nc2cccc(-c3nc4ncccc4o3)c2)c(Br)c1 returned Abeta yeast res inactive, TDP43 rescue inactive and FUS yeast rescue inactive.
Screening COC(=O)c1cc(=O)nc2sc3cc(OC)ccc3n12 returned Abeta yeast res inactive, pAkt inh -114%, TDP43 rescue inactive, aSyn yeast inh inactive and FUS yeast rescue inactive.
`COc1ccccc1NC(=O)CSc1nnc(C2CCCCC2)o1` gave Abeta yeast res inconclusive, pAkt inh inactive, TDP43 rescue 18µM, aSyn yeast inh inactive and FUS yeast rescue inactive.
`CNC(=O)C12CCC(C)(c3nc4cc(C)c(C)cc4nc31)C2(C)C` (configuration not stated) gave Abeta yeast res inactive, pAkt inh inactive, TDP43 rescue inactive, aSyn yeast inh inactive and FUS yeast rescue inactive.
`COc1ccc(CNC(=O)c2ccc(NC(=O)C3CCCO3)cc2)cc1` (configuration not stated) gave Abeta yeast res inactive, pAkt inh -104.9%, TDP43 rescue inactive, aSyn yeast inh inactive and FUS yeast rescue inactive.
Screening CC(C)(C)c1ccc2c(c1)OC(C(=O)N/N=C\c1ccccn1)CO2 (configuration not stated) returned Abeta yeast res inconclusive, pAkt inh inactive, TDP43 rescue inconclusive and aSyn yeast inh 14.1µM.
Screening CCN(CCCNC(=O)c1ccc(Sc2ccc(Cl)cc2)c(NC(C)=O)c1)c1ccccc1 returned Abeta yeast res inactive, TDP43 rescue inactive and FUS yeast rescue inconclusive.
CC(=O)Nc1nonc1-c1nnc(SCC(=O)Nc2ccc(C)c(Cl)c2)n1-c1ccccc1 was read as Abeta yeast res inactive, TDP43 rescue inactive[9.22 µM] and FUS yeast rescue inactive.
Cc1cc(C)c2nc(NNC(=O)c3ccc(S(=O)(=O)N4CCCC(C)C4)cc3)sc2c1 (configuration not stated) was read as Abeta yeast res inactive, pAkt inh inactive, TDP43 rescue inconclusive, aSyn yeast inh inactive and FUS yeast rescue inactive.
`Cn1c(N)c(C(=O)CSc2ccc3c(c2)OCCO3)c(=O)n(C)c1=O` gave Abeta yeast res inactive, pAkt inh inactive, TDP43 rescue inactive, aSyn yeast inh inactive and FUS yeast rescue inactive.
`C=CCOn1c(C)c(C(C)=O)c2c3no[n+]([O-])c3ccc21` gave Abeta yeast res inactive, pAkt inh inactive, TDP43 rescue 7.1µM, aSyn yeast inh inactive and FUS yeast rescue inactive.
`Cc1ccc(C)c(-c2nnc(NC(=O)COc3ccccc3)o2)c1` gave Abeta yeast res inactive, pAkt inh inactive, TDP43 rescue 14µM, aSyn yeast inh 11µM and FUS yeast rescue inactive.
Screening Cc1cccc(NC(=S)/N=C(\N)Nc2nc(C)c3ccc(C)cc3n2)c1 returned Abeta yeast res inactive, pAkt inh inactive, TDP43 rescue inconclusive, aSyn yeast inh inactive and FUS yeast rescue inactive.
O=C(N/N=C\c1ccc(Cl)s1)C1COc2ccccc2O1 (configuration not stated) was read as Abeta yeast res inconclusive, pAkt inh inactive, TDP43 rescue 17.8µM, aSyn yeast inh inactive and FUS yeast rescue inactive.
For COC(=O)C(O)(CC(=O)Nc1ccccc1OC)C(F)(F)F (configuration not stated) the results were Abeta yeast res inactive, pAkt inh -99.2%, TDP43 rescue inactive, aSyn yeast inh inactive and FUS yeast rescue inactive.
